{"source": "PubChem BioAssay (EPA / NIEHS)", "note": "Results filed as inconclusive are left out. Calls of active or inactive are those of the source. The calls were made as follows: active = hit-call score of the fitted dose curve at least 0.9, where 1 is the maximum; inconclusive = response in the unintended direction; inactive = score below 0.9.", "data": [{"read-out": "Broad substrate specificity ATP-binding cassette transporter ABCG2 (Homo sapiens) (UniProt Q9UNQ0)", "assay": "CLD_ABCG2_48hr: CellzDirect (CLD) Gene Expression Assay for ABC Transporter (ABCG2) at 48 hours (AID 2283704);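 as to AC50: potency for induction of ABCG2 mRNA above the DMSO baseline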", "method": "CLD_48hr is a cell-based, multiplexed-readout assay that uses hepatocyte, a human liver primary cell, with measurements taken at 48 hours after chemical dosing in a 96-well plate.CLD_ABCG2_48hr is one of 16 assay component(s) measured or calculated from the CLD_48hr assay. It is designed to make measurements of mRNA induction, a form of inducible reporter, as detected with chemiluminescence signals by Quantitative Nuclease Protection Assay (qNPA) technology.Data from the assay component CLD_ABCG2_48hr was analyzed at the endpoint, CLD_ABCG2_48hr, in the positive analysis fitting direction relative to DMSO as the negative control and baseline of activity. Using a type of inducible reporter, gain-of-signal activity can be used to understand changes in the reporter gene as they relate to the gene ABCG2. Furthermore, this assay endpoint can be referred to as a primary readout. To generalize the intended target to other relatable targets, this assay endpoint is annotated to the transporter intended target family, where subfamily is ABC transporter.\nHuman hepatocyte cultures were treated daily for two consecutive days with fresh dosing solutions containing appropriate concentrations of the 320 ToxCast chemicals (chemical identities were blinded to CellzDirect and other ToxCast collaborators), vehicle control (0.2% DMSO), and positive control inducers as summarized in Table 1. Due to the large number of treatment groups and chemicals examined, the ToxCast chemicals were divided into two groups (spanning two independent cultures of hepatocytes from separate donor preparations (Hu778: ToxCast plates 1 and 2; Hu776: ToxCast plates 3 and 4). Each preparation of human hepatocyte cultures was treated with respective vehicle control, medium only control, set of six positive controls/reference chemicals for the five hepatic receptor pathways, and a subset of eight of the ToxCast chemicals (indoxacarb, pyrithiobac-sodium, norflurazon, cyhalofop-butyl, methomyl, thiram, acetochlor, and propiconazole). These replicate data, coupled with internal replicates designed within the blinded ToxCast chemical library, provided additional data to evaluate interindividual differences between hepatocyte preparations and their potential impact on chemical profiles.Cell morphology and integrity were evaluated using phase-contrast microscopy as an indicator of hepatocyte cell health (Tyson & Green, 1987). Cultures for each treatment group (i.e., media, vehicle [0.2% DMSO], positive control inducers [multiple concentrations], and the ToxCast chemicals [multiple concentrations]) were observed and cell morphology was assessed relative to vehicle control cultures at each harvest time point (0, 6, 24, or 48 h). […] Images were evaluated at the conclusion of the study to assess changes in cell integrity and account for the effects of chemical exposure on uncharacteristic changes in concentration-dependent gene expression profiles. The results from these determinations of apparent cytotoxicity were annotated (yes/no) alongside the corresponding qNPA data for reference.At the conclusion of each treatment period, hepatocyte cultures (96-well) were washed with 1 volume of HBSS, lysed by addition of 25 ul ArrayPlate lysis buffer (HTG, Tucson, AZ), and 70 ul/well of Denaturation Oil, denatured by incubation at 95C for 10 min, and frozen at approximately -70C until analysis by nuclease protection assay (qNPA) (Roberts et al., 2007). For qNPA analysis, cell lysates were thawed at 50C for approximately 30 min, qNPA probes were added, and samples were incubated at 95C for 10 min to begin the detection process by denaturing the target RNA, dissociating the duplexes and secondary structure hybridization. At the conclusion of the hybridization period, S1 nuclease reagent was added to each sample to digest all nonprotected nucleotides at 50C for 60-90 min. […]", "values": [{"smiles": "C=C(C)CN(CC)c1c([N+](=O)[O-])cc(C(F)(F)F)cc1[N+](=O)[O-]", "outcome": "inactive"}, {"smiles": "Cc1ccc(N=CN(C)C=Nc2ccc(C)cc2C)c(C)c1", "AC50": "17.4 µM (active)"}, {"smiles": "CCSC(=O)N1CCCCCC1", "outcome": "inactive"}, {"smiles": "COc1cc(Cl)c(OC)cc1Cl", "outcome": "inactive"}, {"smiles": "CC1(C)CCC(=Cc2ccc(Cl)cc2)C1(O)Cn1cncn1", "note": "(stereo not given)", "outcome": "inactive"}, {"smiles": "CCCCC(O)(Cn1cncn1)c1ccc(Cl)cc1Cl", "note": "(stereo not given)", "outcome": "inactive"}, {"smiles": "Nc1c(Cl)c(F)nc(OCC(=O)O)c1Cl", "outcome": "inactive"}, {"smiles": "Clc1nc(Cl)nc(Nc2ccccc2Cl)n1", "outcome": "inactive"}, {"smiles": "OC(c1ccc(Cl)cc1)(c1ccc(Cl)cc1)C(Cl)(Cl)Cl", "outcome": "inactive"}, {"smiles": "N#Cc1c(Cl)cccc1Cl", "outcome": "inactive"}, {"smiles": "CS(=O)(=O)c1ccc(C(=O)C2C(=O)CCCC2=O)c([N+](=O)[O-])c1", "outcome": "inactive"}, {"smiles": "CC(C)=CC1C(C(=O)OCc2coc(Cc3ccccc3)c2)C1(C)C", "note": "(stereo not given)", "outcome": "inactive"}, {"smiles": "CCNC(=O)NC(=O)C(C#N)=NOC", "outcome": "inactive"}, {"smiles": "CO/N=C(/C1=NOCCO1)c1ccccc1Oc1ncnc(Oc2ccccc2Cl)c1F", "outcome": "inactive"}, {"smiles": "CC(C)N1C(=O)N(c2ccccc2)CSC1=NC(C)(C)C", "outcome": "inactive"}, {"smiles": "CCCCC(C#N)(Cn1cncn1)c1ccc(Cl)cc1", "note": "(stereo not given)", "outcome": "inactive"}, {"smiles": "CS(=O)(=O)c1cc(C(F)(F)F)ccc1C(=O)c1cnoc1C1CC1", "outcome": "inactive"}, {"smiles": "Cn1c(-c2ccccc2)cc(-c2ccccc2)[n+]1C", "outcome": "inactive"}, {"smiles": "Nc1cnn(-c2ccccc2)c(=O)c1Cl", "outcome": "inactive"}, {"smiles": "C=CCOC(=O)C(C)(C)OC(=O)c1cc(-n2c(=O)cc(C(F)(F)F)n(C)c2=O)ccc1Cl", "outcome": "inactive"}, {"smiles": "COC(=O)c1c(C(F)F)nc(C(F)(F)F)c(C2=NCCS2)c1CC(C)C", "outcome": "inactive"}, {"smiles": "CC(C)Oc1cccc(NC(=O)c2ccccc2C(F)(F)F)c1", "AC50": "0.000858 µM (active)"}, {"smiles": "COC(=O)NC(=S)Nc1ccccc1NC(=S)NC(=O)OC", "outcome": "inactive"}, {"smiles": "CCOc1cc(C(C)(C)C)ccc1C1COC(c2c(F)cccc2F)=N1", "note": "(stereo not given)", "outcome": "inactive"}, {"smiles": "Cc1c(COC(=O)[C@@H]2[C@H](/C=C(\\Cl)C(F)(F)F)C2(C)C)cccc1-c1ccccc1", "outcome": "inactive"}, {"smiles": "COP(=S)(OC)Oc1ccc([N+](=O)[O-])c(C)c1", "outcome": "inactive"}, {"smiles": "CSC(=O)c1c(C(F)F)nc(C(F)(F)F)c(C(=O)SC)c1CC(C)C", "outcome": "inactive"}, {"smiles": "CN=C=S", "outcome": "inactive"}, {"smiles": "CC1(C)C(C(=O)OC(C#N)c2cccc(Oc3ccccc3)c2)C1(C)C", "note": "(stereo not given)", "outcome": "inactive"}, {"smiles": "O=C1C2CC=CCC2C(=O)N1SC(Cl)(Cl)Cl", "note": "(stereo not given)", "outcome": "inactive"}, {"smiles": "COc1ccc(-c2ccccc2)cc1NNC(=O)OC(C)C", "outcome": "inactive"}, {"smiles": "CNC(=O)N(C)c1nnc(C(C)(C)C)s1", "outcome": "inactive"}, {"smiles": "O=c1n(Cl)c(=O)n(Cl)c(=O)n1Cl", "outcome": "inactive"}, {"smiles": "COP(=S)(OC)SCn1nnc2ccccc2c1=O", "outcome": "inactive"}, {"smiles": "Clc1cccc(C(Cl)(Cl)Cl)n1", "outcome": "inactive"}, {"smiles": "COP(=O)(OC)O/C(C)=C/C(=O)N(C)C", "outcome": "inactive"}, {"smiles": "CC(C)(C)C(=O)C(Oc1ccc(Cl)cc1)n1cncn1", "note": "(stereo not given)", "outcome": "inactive"}, {"smiles": "N#CN=C1SCCN1Cc1ccc(Cl)nc1", "outcome": "inactive"}, {"smiles": "COCC(C)N(C(=O)CCl)c1c(C)csc1C", "note": "(stereo not given)", "outcome": "inactive"}, {"smiles": "CCCN(CC)CC1COC2(CCC(C(C)(C)C)CC2)O1", "note": "(stereo not given)", "outcome": "inactive"}]}]}
